# Reference: PubChem BioAssay (EPA / NIEHS)
# Several values for one entry are separate records, joined by “and”; a condition that tells them apart may be missing. Equal values may be shown once. Inconclusive results are not listed. Some structures have more than one record in an assay (separate samples or runs), and their calls can disagree. Activity calls are given as the source filed them. Rule for the calls, unless noted: active = hit-call score of the fitted dose curve at least 0.9, where 1 is the maximum; inactive = score below 0.9.
# What was measured:
# [1] = BSK_LPS_SRB: Viability Assessment in the BioMAP Diversity Plus: LPS Assay (AID 2283079); conditions: primary human HUVEC with PBMC;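 note: total protein by sulforhodamine B absorbance as a cytotoxicity measure; measured one day after compound addition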
# How it was run: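 SRB viability endpoint: cells fixed with 10% TCA, stained with 0.1% SRB, read at 560 nm, 24 h post-dose. HUVEC/PBMC co-culture; signal change in either direction scored relative to DMSO.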
# [2] = read-out: Interleukin-1 alpha (IL1a), IL1A (gene 3552); assay: BSK_LPS_IL1a: BioMAP Diversity Plus: LPS Assay for Interleukin-1 alpha (IL1a) Biomarker Activity (AID 2283080); conditions: primary human HUVEC with PBMC; actives raise or lower the signal
# How it was run: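 Readout is IL-1a level by ELISA, 24 h post-dose, fitted as gain or loss relative to DMSO. System: LPS-activated human primary co-culture of vascular endothelium and peripheral blood mononuclear cells, with parallel SRB total-protein cytotoxicity.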
# [3] = read-out: Monocyte Chemoattractant Protein-1 (MCP1), CCL2 (gene 6347); assay: BSK_LPS_MCP1: BioMAP Diversity Plus: LPS Assay for Monocyte Chemoattractant Protein-1 (MCP1) Biomarker Activity (AID 2283081); conditions: primary human HUVEC with PBMC; actives raise or lower the signal
# How it was run: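 Secreted MCP-1 read by ELISA at 24 h post-dosing in an LPS-activated co-culture of endothelial cells with peripheral blood mononuclear cells. Fits run in both directions, DMSO as baseline; parallel SRB staining tracks overt cytotoxicity.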
# [4] = BSK_LPS_PGE2: BioMAP Diversity Plus: LPS Assay for Prostaglandin E2 (PGE2) Biomarker Activity (AID 2283082); conditions: primary human HUVEC with PBMC; actives raise or lower the signal;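 for AC50: secreted prostaglandin E2 measured by ELISA in LPS-stimulated co-culture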
# How it was run: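 HUVEC plus human PBMC co-culture stimulated with LPS; secreted PGE2 quantified by ELISA 24 h after chemical dosing. Activity fitted bidirectionally against DMSO baseline; parallel SRB staining (0.1% SRB after 10% TCA fixation, 560 nm) flags overt cytotoxicity.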
# [5] = read-out: Macrophage colony-stimulating factor (MCSF), CSF1 (gene 1435); assay: BSK_LPS_MCSF: BioMAP Diversity Plus: LPS Assay for Macrophage colony-stimulating factor (MCSF) Biomarker Activity (AID 2283083); conditions: primary human HUVEC with PBMC; actives raise or lower the signal
# How it was run: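 Bidirectional fitting against DMSO was applied to M-CSF levels read by ELISA at 24 h post-dose. The system pairs human umbilical vein endothelium with peripheral blood mononuclear cells; parallel SRB staining tracked cytotoxicity.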
# [6] = read-out: Tissue Factor, F3 (gene 2152); assay: BSK_LPS_TissueFactor: BioMAP Diversity Plus: LPS Assay for Tissue Factor Biomarker Activity (AID 2283084); conditions: primary human HUVEC with PBMC; actives raise or lower the signal
# How it was run: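 Compound was added to an endothelial cell/PBMC co-culture, and after 24 h tissue factor (CD142) was read by ELISA. Gain or loss of signal was fitted against a DMSO baseline, and parallel SRB staining (560 nm) tracked overt cytotoxicity.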
# [7] = read-out: Tumor necrosis factor (Homo sapiens) (UniProt P01375); assay: BSK_LPS_TNFa: BioMAP Diversity Plus: LPS Assay for Tumour Necrosis Factor alpha (TNFa) Biomarker Activity (AID 2283085); conditions: primary human HUVEC with PBMC; actives raise or lower the signal
# How it was run: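 Human umbilical vein endothelial cells co-cultured with PBMC and stimulated with LPS. TNFa was measured by ELISA 24 h after chemical dosing, fitted bidirectionally relative to DMSO.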
# [8] = read-out: Vascular cell adhesion molecule 1 (VCAM1), VCAM1 (gene 7412); assay: BSK_LPS_VCAM1: BioMAP Diversity Plus: LPS Assay for Vascular cell adhesion molecule 1 (VCAM1) Biomarker Activity (AID 2283086); conditions: primary human HUVEC with PBMC; actives raise or lower the signal
# How it was run: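 Human umbilical vein endothelial cells co-cultured with PBMC and stimulated with LPS; VCAM-1 measured by ELISA 24 h after dosing. Bidirectional curve fitting against DMSO baseline; cytotoxicity tracked in parallel by SRB total-protein staining.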
# CD38, CD38 (gene 952) = assay: BSK_SAg_CD38: BioMAP Diversity Plus: SAg Assay for CD38 Biomarker Activity (AID 2283087); conditions: primary human HUVEC with PBMC; actives raise or lower the signal
# How it was run: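 Human HUVEC plus PBMC co-culture stimulated with superantigen; CD38 measured by ELISA 24 h after chemical dosing. Fluorescence read-out, bidirectional fit against DMSO; cytotoxicity tracked in parallel by SRB and Alamar Blue.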
# CD40, CD40 (gene 958) = assay: BSK_SAg_CD40: BioMAP Diversity Plus: SAg Assay for CD40 Biomarker Activity (AID 2283088); conditions: primary human HUVEC with PBMC; actives raise or lower the signal
# How it was run: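 CD40 is measured by fluorescence ELISA in an endothelial/PBMC primary human co-culture at 24 h post-dose. Fitting is bidirectional, DMSO baseline. Parallel SRB staining (560 nm) flags cytotoxicity.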
# CD69, CD69 (gene 969) = assay: BSK_SAg_CD69: BioMAP Diversity Plus: SAg Assay for CD69 Biomarker Activity (AID 2283089); conditions: primary human HUVEC with PBMC; actives raise or lower the signal
# How it was run: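 HUVEC co-cultured with PBMC were dosed with chemical, and CD69 was measured by ELISA with fluorescence read-out 24 h later. Bidirectional curve fitting used DMSO as negative control and activity baseline.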
# [9] = read-out: Monocyte Chemoattractant Protein-1 (MCP1), CCL2 (gene 6347); assay: BSK_SAg_MCP1: BioMAP Diversity Plus: SAg Assay for Monocyte Chemoattractant Protein-1 (MCP1) Biomarker Activity (AID 2283090); conditions: primary human HUVEC with PBMC; actives raise or lower the signal
# How it was run: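 MCP-1 levels in the endothelial–PBMC SAg co-culture were quantified by ELISA at 24 h post-dosing; both increases and decreases versus DMSO scored. Cytotoxicity monitored by SRB total protein in parallel cultures.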
# [10] = read-out: E-selectin (Homo sapiens) (UniProt P16581); assay: BSK_SAg_Eselectin: BioMAP Diversity Plus: SAg Assay for Eselectin Biomarker Activity (AID 2283091); conditions: primary human HUVEC with PBMC; actives raise or lower the signal
# How it was run: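 Cell-surface E-selectin is read by ELISA at 24 h in the SAg co-culture of HUVEC and PBMC. Curves are fitted in both directions relative to DMSO. Parallel SRB total-protein staining tracks overt toxicity.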
# [11] = read-out: Monokine induced gamma interferon (MIG), CXCL9 (gene 4283); assay: BSK_SAg_MIG: BioMAP Diversity Plus: SAg Assay for Monokine induced gamma interferon (MIG) Biomarker Activity (AID 2283092); conditions: primary human HUVEC with PBMC; actives raise or lower the signal
# How it was run: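 HUVEC plus human PBMC co-culture, chemicals dosed and MIG (CXCL9) quantified by ELISA at 24 h. Bidirectional curve fitting against DMSO as negative control and baseline, so both gain and loss of signal count as activity.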
# [12] = BSK_SAg_PBMCCytotoxicity: PBMC Cytotoxicity Assessment in the BioMAP Diversity Plus: SAg Assay (AID 2283093); conditions: primary human HUVEC with PBMC;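 note: PBMC viability measured as Alamar Blue reduction fluorescence at 546/580 nm; fitted both ways against DMSO so a hit may be loss or gain of signal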;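 for AC50: PBMC superantigen activated with SEB plus TSST-1 one hour after compound addition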
# How it was run: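 Human umbilical vein endothelial cells co-cultured with PBMC; PBMC (75,000/well) pre-treated with compound 1 h, then activated with SEB and TSST-1 (20 ng/mL final each) for 90 h. Alamar Blue added 6 h, fluorescence 546/580 nm; bidirectional fit versus DMSO.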
# [13] = read-out: Interleukin-8 (IL8), CXCL8 (gene 3576); assay: BSK_SAg_IL8: BioMAP Diversity Plus: SAg Assay for Interleukin-8 (IL8) Biomarker Activity (AID 2283094); conditions: primary human HUVEC with PBMC; actives raise or lower the signal
# How it was run: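 Human umbilical vein endothelial cells co-cultured with PBMC, stimulated with superantigen; IL-8 measured by ELISA 24 h after chemical dosing. Bidirectional fitting versus DMSO; SRB staining in parallel cultures tracks cytotoxicity.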
# [14] = BSK_SAg_Proliferation: Cell Proliferation Assessment in the BioMAP Diversity Plus: SAg Assay (AID 2283095); conditions: primary human HUVEC with PBMC
# How it was run: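 Human umbilical vein endothelial cells co-cultured with PBMC; sulforhodamine B total-protein staining (0.1% SRB after 10% TCA fixation, absorbance 560 nm) at 96 h in sub-confluent culture. Fitted bidirectionally against DMSO.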
# [15] = BSK_SAg_SRB: Viability Assessment in the BioMAP Diversity Plus: SAg Assay (AID 2283096); conditions: primary human HUVEC with PBMC;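 note: cells read one day after compound addition; hits may be either gain or loss of signal compared with DMSO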
# How it was run: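 Endothelial/PBMC primary human co-culture; compound 24 h; fix 10% TCA, stain 0.1% SRB, A560; protein content as cytotoxicity proxy; bidirectional curve fit, DMSO = baseline.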
# [16] = target: human CYP19A1, CYP19A1 (gene 1588) (UniProt P11511); assay: NVS_ADME_hCYP19A1: NovaScreen (NVS) CYP450-related Enzyme Activity (ADME) Assay for human CYP19A1 (AID 2283098; active = hit-call score of the fitted dose curve at least 0.9, where 1 is the maximum)
# Sequence of human CYP19A1, CYP19A1 (gene 1588) (P11511 whole entry, looked up): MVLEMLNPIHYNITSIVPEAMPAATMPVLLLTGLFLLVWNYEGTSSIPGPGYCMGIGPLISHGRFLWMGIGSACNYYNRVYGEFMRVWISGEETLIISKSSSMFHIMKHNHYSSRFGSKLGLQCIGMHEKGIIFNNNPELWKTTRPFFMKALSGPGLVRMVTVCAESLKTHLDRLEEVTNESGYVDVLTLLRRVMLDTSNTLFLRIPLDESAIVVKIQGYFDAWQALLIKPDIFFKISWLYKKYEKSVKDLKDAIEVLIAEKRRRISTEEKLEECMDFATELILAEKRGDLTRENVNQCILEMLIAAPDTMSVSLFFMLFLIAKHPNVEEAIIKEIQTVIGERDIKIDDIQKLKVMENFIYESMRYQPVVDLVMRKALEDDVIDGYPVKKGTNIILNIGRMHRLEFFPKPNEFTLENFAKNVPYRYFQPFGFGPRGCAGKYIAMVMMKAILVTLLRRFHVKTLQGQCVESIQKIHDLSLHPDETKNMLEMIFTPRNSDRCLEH
# How it was run: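 Cell-free enzyme assay with recombinant protein and a specific fluorogenic substrate, read by fluorescence intensity 0.5 h after dosing. Primary screen ran in duplicate at 10 uM; actives were retested in concentration series. Loss of signal versus acetonitrile baseline.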
# [17] = target: human CYP2A6, CYP2A6 (gene 1548) (UniProt P11509); assay: NVS_ADME_hCYP2A6: NovaScreen (NVS) CYP450-related Enzyme Activity (ADME) Assay for human CYP2A6 (AID 2283099; active = hit-call score of the fitted dose curve at least 0.9, where 1 is the maximum)
# Sequence of human CYP2A6, CYP2A6 (gene 1548) (P11509 whole entry, looked up): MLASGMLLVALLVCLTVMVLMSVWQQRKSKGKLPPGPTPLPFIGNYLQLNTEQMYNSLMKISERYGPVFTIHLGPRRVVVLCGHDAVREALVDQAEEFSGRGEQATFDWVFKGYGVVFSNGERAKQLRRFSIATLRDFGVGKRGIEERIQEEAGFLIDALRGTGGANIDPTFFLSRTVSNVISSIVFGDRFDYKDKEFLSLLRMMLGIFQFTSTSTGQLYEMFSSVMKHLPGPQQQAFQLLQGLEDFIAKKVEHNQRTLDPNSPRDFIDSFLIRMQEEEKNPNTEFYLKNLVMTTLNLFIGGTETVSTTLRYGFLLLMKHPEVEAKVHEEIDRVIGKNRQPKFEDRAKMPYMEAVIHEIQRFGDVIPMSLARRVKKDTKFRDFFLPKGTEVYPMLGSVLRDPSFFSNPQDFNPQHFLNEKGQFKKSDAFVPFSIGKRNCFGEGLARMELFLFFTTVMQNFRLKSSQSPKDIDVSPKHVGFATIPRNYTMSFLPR
# How it was run: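 Compounds screened at 10 uM (duplicate) and, if active, titrated to a 20 uM top concentration against insect-cell-expressed CYP2A6. Loss of fluorescent product signal after 0.5 h, relative to acetonitrile baseline, indicates inhibition.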
# Sequence of E-selectin (Homo sapiens) (P16581 whole entry, looked up): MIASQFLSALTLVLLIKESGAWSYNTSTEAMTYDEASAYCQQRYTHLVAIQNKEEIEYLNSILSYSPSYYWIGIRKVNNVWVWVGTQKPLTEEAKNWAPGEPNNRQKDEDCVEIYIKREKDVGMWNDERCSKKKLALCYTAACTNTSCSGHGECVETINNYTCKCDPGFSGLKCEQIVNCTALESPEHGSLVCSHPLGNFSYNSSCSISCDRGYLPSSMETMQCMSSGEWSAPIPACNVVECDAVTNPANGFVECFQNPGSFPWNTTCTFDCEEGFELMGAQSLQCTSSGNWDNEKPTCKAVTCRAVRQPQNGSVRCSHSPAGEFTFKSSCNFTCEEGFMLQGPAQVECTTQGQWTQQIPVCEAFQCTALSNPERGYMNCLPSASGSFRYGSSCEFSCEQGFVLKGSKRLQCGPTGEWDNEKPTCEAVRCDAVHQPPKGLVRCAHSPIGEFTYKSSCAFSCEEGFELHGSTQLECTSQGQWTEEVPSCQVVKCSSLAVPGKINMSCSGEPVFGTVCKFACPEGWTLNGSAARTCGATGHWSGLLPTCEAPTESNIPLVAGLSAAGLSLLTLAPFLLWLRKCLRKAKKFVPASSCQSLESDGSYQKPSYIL
# Sequence of Tumor necrosis factor (Homo sapiens) (P01375 whole entry, looked up): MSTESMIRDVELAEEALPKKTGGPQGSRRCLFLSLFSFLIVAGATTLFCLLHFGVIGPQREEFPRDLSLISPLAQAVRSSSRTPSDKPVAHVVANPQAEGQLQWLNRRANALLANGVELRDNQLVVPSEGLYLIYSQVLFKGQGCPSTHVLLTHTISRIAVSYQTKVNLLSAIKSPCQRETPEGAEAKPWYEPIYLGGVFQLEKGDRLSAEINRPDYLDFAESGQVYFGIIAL
compound,measurement,setting,value
ClC1=C(Cl)[C@]2(Cl)[C@@H]3[C@@H](Cl)[C@H]4O[C@H]4[C@@H]3C1(Cl)C2(Cl)Cl,AC50,[1],6.81 µM (active)
same,outcome,[2],inactive
same,outcome,[3],inactive
same,outcome,[4],inactive
same,outcome,[5],inactive
same,outcome,[6],inactive
same,AC50,[7],2.42 µM (active)
same,outcome,[8],inactive
same,AC50,"CD38, CD38 (gene 952)",8.15 µM (active)
same,AC50,"CD40, CD40 (gene 958)",11.6 µM (active)
same,outcome,"CD69, CD69 (gene 969)",inactive
same,outcome,[9],inactive
same,AC50,[10],9.42 µM (active)
same,outcome,[11],inactive
same,outcome,[12],inactive
same,outcome,[13],inactive
same,AC50,[14],14.7 µM (active)
same,AC50,[15],10.6 µM (active)
same,outcome,[16],inactive
COc1ccc(O)c(C(C)(C)C)c1,outcome,[1],inactive
same,outcome,[2],inactive
same,outcome,[3],inactive
same,AC50,[4],1.71 µM (active) and 2.48 µM (active) and 4.59 µM (active)
same,outcome,[6],inactive
same,outcome,[7],inactive
same,outcome,[8],inactive
same,outcome,"CD38, CD38 (gene 952)",inactive
same,AC50,"CD40, CD40 (gene 958)",28.9 µM (active)
same,outcome,"CD40, CD40 (gene 958)",inactive
same,outcome,"CD69, CD69 (gene 969)",inactive
same,outcome,[10],inactive
same,outcome,[11],inactive
same,AC50,[12],20 µM (active)
same,outcome,[12],inactive
same,outcome,[13],inactive
same,outcome,[14],inactive
same,outcome,[15],inactive
same,outcome,[17],inactive
